# HSF1 inhib: HSF1 inhibitors in luciferase reporter cells, primary screen, cell-based, NIH3T3, luminescence | NIH3T3-HGL HSE-luciferase, MG132-induced, luminescence 8 h; active compounds read low | activity change, negative = inhibition, % at 7.5 µM (by protocol) | hit rate 0.77% among 300,000;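 active = more than half of replicate wells show activity change below -50%, luminescence cut by over half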;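 note: luciferase reports HSF-1 transcriptional activity via heat shock element; 0% = median of DMSO wells and -100% = zero luminescence signal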
# pCIP destab: p/CIP-EGFP fusion destabilizers, primary screen, fluorescence, F442A cells. Q05BA5. 16 h. decrease of EGFP signal, % at 10 µM. hit rate 0.01% among 290,000. AID 1984, 2009;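 active = EGFP signal decrease of at least 30% at 10 µM or well 3 SD below plate mean, unless failing retest; inactive = the rest, including hits failing retest or dose response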
# Target sequence (Q05BA5 1-1403): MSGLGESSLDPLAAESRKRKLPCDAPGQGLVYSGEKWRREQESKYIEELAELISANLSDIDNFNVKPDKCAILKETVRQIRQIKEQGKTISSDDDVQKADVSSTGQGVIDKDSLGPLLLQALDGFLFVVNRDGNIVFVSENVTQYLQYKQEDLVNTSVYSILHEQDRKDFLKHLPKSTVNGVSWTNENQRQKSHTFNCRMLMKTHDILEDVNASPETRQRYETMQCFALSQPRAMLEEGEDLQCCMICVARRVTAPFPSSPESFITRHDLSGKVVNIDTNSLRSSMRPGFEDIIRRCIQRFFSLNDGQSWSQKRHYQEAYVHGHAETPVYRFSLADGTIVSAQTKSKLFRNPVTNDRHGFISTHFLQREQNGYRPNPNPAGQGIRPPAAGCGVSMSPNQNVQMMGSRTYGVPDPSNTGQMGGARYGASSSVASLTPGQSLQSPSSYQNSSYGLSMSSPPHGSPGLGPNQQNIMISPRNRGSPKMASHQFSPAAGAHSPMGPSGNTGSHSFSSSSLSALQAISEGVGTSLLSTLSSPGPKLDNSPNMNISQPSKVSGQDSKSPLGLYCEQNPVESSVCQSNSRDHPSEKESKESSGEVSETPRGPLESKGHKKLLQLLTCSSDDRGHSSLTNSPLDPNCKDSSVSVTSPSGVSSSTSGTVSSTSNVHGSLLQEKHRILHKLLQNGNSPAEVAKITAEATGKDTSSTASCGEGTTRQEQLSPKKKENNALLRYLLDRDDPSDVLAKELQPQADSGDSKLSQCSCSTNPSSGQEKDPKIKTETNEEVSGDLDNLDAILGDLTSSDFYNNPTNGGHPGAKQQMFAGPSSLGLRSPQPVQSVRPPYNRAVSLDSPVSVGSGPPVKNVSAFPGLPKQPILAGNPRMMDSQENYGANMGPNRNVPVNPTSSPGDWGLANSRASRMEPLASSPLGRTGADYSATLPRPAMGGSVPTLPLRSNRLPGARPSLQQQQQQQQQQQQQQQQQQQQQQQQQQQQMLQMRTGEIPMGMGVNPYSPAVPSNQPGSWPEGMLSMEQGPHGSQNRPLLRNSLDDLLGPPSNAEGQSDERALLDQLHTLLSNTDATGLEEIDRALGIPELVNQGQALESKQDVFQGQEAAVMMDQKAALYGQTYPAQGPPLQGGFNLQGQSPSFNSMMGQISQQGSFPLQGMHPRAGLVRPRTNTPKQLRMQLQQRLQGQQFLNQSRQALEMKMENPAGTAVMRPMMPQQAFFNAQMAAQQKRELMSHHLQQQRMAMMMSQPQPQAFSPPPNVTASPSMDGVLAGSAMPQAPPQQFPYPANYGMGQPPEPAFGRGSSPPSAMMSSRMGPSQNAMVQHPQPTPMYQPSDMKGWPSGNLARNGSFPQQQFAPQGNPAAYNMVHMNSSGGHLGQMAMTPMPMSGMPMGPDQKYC
# HSP90 refold inh: HSP90 inhibitors, primary screen, cell lysate, luminescence; Heat shock protein HSP 90 (rabbit reticulocyte lysate; luciferase refolding); Rabbit reticulocyte lysate, luciferase refolding luminescence, 3 h; inhibition, % at 5.6 µM; hit rate 0.91% among 290,000; AID 1789, 2009;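 active = inhibition above the screen-wide mean plus 3 SD, computed separately per campaign, cut at about 16% in these data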;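 note: 0% = DMSO wells and 100% = 60 µM geldanamycin wells; inhibitors lower the luminescence because luciferase stays unfolded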
# NALP1 inh: NALP1 inflammasome inhibitors in reconstituted yeast, colorimetric, S. cerevisiae, triplicate retest. S. cerevisiae NALP1/ASC/caspase-1 growth, X-gal OD620, 72 h. inhibition, % at 10 µM. hit rate 0.61% among 280,000. AID 2071, 2009; in the data active = inhibition mostly above about 24%, no sharp cut-off; inactive = mostly below about 32%
# Hsp70 act: Hsp70 transcriptional activators, primary screen, cell-based, HeLa, Hsp70 promoter luciferase, luminescence, 10 µM | activation, % at 10 µM | hit rate 0.04% among 200,000 | HeLa Hsp70 promoter luciferase reporter; scaled: vehicle 0, proteasome-inhibitor control 100%;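 active = activation above the mean across all tested compounds plus 3 SD, cutoff set per campaign, cut at about 5.5% in these data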;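 note: 100% = MG132 at 30 µM as the positive control and 0% = DMSO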
# HSF1 activator: HSF-1 activators, primary screen, NIH3T3-HGL cells, MG132 stress, luminescence, single point; activation, % at 9 µM; AID 504408, 2011; hit rate 1.7% among 300,000; NIH3T3-HGL HSF-1 luciferase reporter, 8 h; 100% = twice DMSO control signal;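 active = mean replicate activation of at least 50% with a set share of replicates each reaching 50%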;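 note: 0% = median of the neutral control wells and 100% = twice that signal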
# Numbers without * were called inactive; · = no result shown. The list is not random: actives were taken first. Their share in the collection is about 3.8%.
SMILES,HSF1 inhib,pCIP destab,HSP90 refold inh,NALP1 inh,Hsp70 act,HSF1 activator
Cc1c(C#N)c(O)n(CCO)c(=O)c1N=Nc1ccc2c(c1)COC2=O,67.1,-17.8,15.0,·,·,67.5*
CC(C)(CNC(=O)/C=C/c1ccc(F)cc1)CNC(=O)/C=C/c1ccc(F)cc1,60.8,-14.7,1.1,28.2,-0.3,75.6*
CC(C)C[C@@H](COc1ccccc1)N1CCN(Cc2ccccc2)CCC1=O,3.2,6.6,-4.3,3.8,·,9.5
COc1cccc(/C=N/NC(=O)CC(C)O)c1OC/C=C/c1ccccc1 (stereo not drawn),7.6,-18.4,-2.2,0.6,·,15.5
CCOC(=O)/C(C#N)=C/c1c(N2CCN(c3ccccc3)CC2)nc2ccccn2c1=O,55.8,-11.6,5.4,4.7,·,93.4*
Cc1ccc(NC(=S)Nc2cc(C(=O)O)ccc2N2CC3CC(C2)c2cccc(=O)n2C3)cc1C (stereo not drawn),-17.7,6.7,1.3,36.7*,0.0,-15.2
COc1ccc(NC(=O)c2ccco2)cc1N,-56.7*,-8.7,-2.6,28.5,-0.1,-63.1
CN(C)C(=O)C1Cc2ccccc2CN1S(=O)(=O)c1ccc(F)cc1 (stereo not drawn),-1.6,8.8,5.7,14.3,·,-3.1
Cc1ccc2c(c1)c1c(n2CC(O)Cn2nc(C)c(Br)c2C)C(=O)CCC1 (stereo not drawn),11.5,-13.9,1.1,19.3,-0.4,-1.2
CC(C)NC(=O)c1ccc2c(=O)n(C3CCCC3)c(=S)[nH]c2c1,-10.5,11.9,-3.4,0.1,0.4,7.6
Cc1ccc(-c2csc(NC(=O)c3ccc([N+](=O)[O-])o3)n2)cc1,37.6,-12.6,4.7,-4.7,·,64.8*
COc1cccc(/C=N/NC(=O)c2cnccn2)c1,-75.7*,11.9,-3.5,23.9,0.1,-82.0
COc1ccc2cc(C(=O)CS(=O)(=O)c3ccccc3)c(=O)oc2c1,25.3,-14.4,6.8,9.1,·,40.3
CC1CN(S(=O)(=O)c2cccc(C(=O)N=c3sccn3C)c2)CC(C)O1 (stereo not drawn),1.3,·,·,·,·,-6.7
Cc1ccc(C(C(=O)NC2CCCC2)N(Cc2ccc(F)cc2)C(=O)c2snc(C(N)=O)c2N)o1 (stereo not drawn),11.1,-19.5,6.0,-3.3,·,10.1
COc1ccc(NC(=S)N2CCc3ccccc3C2)cc1,27.7,-12.9,-3.0,16.4,-0.2,60.9*
CSc1sc(C)cc1/C=N/O,13.1,-4.2,-0.3,25.7,-0.1,3.3
Cn1cnc([N+](=O)[O-])c1S(=O)(=O)c1cccc(Cl)c1,40.5,5.5,7.1,66.2*,-0.2,56.0*
CC(NC(=O)c1cc(-c2ccccc2)nc2ccccc12)C1CCCO1 (stereo not drawn),7.3,-9.1,-0.6,16.2,-0.2,52.1*
CCC1CCCCN1C(=O)c1cc2c(=O)n3cccc(C)c3nc2s1 (stereo not drawn),-64.2*,-0.2,-0.3,15.7,·,-68.1
CCCCCCNC1=NCCS1,-2.4,-0.8,0.8,-2.4,-0.3,3.9
CCCCOc1ccc(C(=O)Oc2cccnc2)cc1,3.4,3.9,1.1,7.5,·,-8.9
O=[N+]([O-])c1ccc(COn2nnc3ccccc32)cc1,19.7,-20.4,-2.5,-4.5,-0.2,30.0
Cc1ccc(S(=O)(=O)N2CCN(C(=O)c3c(-c4ccccc4)noc3C)CC2)c(C)c1,-75.8*,-11.4,-3.6,15.3,·,-79.4
COc1cc(/C=C2\SC(=S)N(CCC(=O)Nc3ccccc3)C2=O)cc(OC)c1OC,7.8,-17.5,-1.4,28.9*,-0.3,16.3
SMILES,HSF1 inhib,pCIP destab,HSP90 refold inh,NALP1 inh,Hsp70 act,HSF1 activator
C/C(=N\OC(=O)c1ccc(Br)cc1)c1ccccn1,-6.4,-7.7,-3.3,29.2,-0.2,0.7
COc1ccc(C(=O)NCc2ccc(-c3nc4ccccc4s3)cc2)cc1,24.3,1.3,-0.3,1.7,0.4,59.9*
Cc1onc(-c2ccccc2)c1C1=N/C(=C\c2ccccc2F)C(=O)O1,2.1,7.6,-0.5,8.6,-0.2,-6.2
CCOC(=O)c1c(-c2ccccc2)cn2c(C)cc(C)nc12,24.0,-2.1,-2.3,-11.6,0.1,59.3*
O=C(NC(=S)N1CCN(C/C=C/c2ccccc2)CC1)c1ccc(Cl)nc1,38.0,1.2,-1.1,13.6,·,68.8*
CC(C)NC(=O)CN(Cc1ccc(F)cc1)C(=O)CCC(=O)Nc1ccccn1,-5.3,-0.4,-1.1,17.3,·,26.5
CC(C)c1[nH]nc2c1C(c1ccco1)C(C#N)=C(N)O2 (stereo not drawn),16.7,-14.7,-3.2,13.4,0.2,55.4*
COc1ccc(-n2ncc3c(N4CCC(C)CC4)ncnc32)cc1,-15.9,-3.0,29.0*,18.3,·,-19.4
Nc1cccc(/C=C/C(=O)O)c1,-58.4*,2.7,4.5,-11.5,·,-70.0
Cc1cc(C(=O)OCC(N)=O)c(C)n1-c1ccccc1,13.4,3.6,0.3,15.1,0.1,42.0
Cc1cc2cc3c(cc2nc1SCC(=O)N1c2ccccc2CC1C)OCO3 (stereo not drawn),-0.7,-1.0,16.8*,14.1,-0.3,14.0
CC(=O)N1c2ccc(S(=O)(=O)N3CCC(C(=O)NC(C)c4ccccc4)CC3)cc2CC1C (stereo not drawn),1.1,-22.6,4.8,26.6,·,5.0
O=C(O)c1cc(-c2ccc3ccccc3c2)nc2ccc(F)cc12,23.0,-0.3,-6.7,3.4,·,33.8
NC(=O)CC(NC(=O)Cc1ccc(Cl)cc1)c1ccc(NCc2ccccc2)c([N+](=O)[O-])c1 (stereo not drawn),-4.1,-22.4,·,·,·,18.8
O=C(Nc1ccc2ccccc2n1)c1ccccc1,25.6,-4.5,11.5,3.3,·,36.6
CN(CCOc1ccccc1Cl)Cc1ccccc1,0.1,-3.8,-4.7,24.5,·,18.4
CCOCCCN(C(=O)c1snc(C(N)=O)c1N)C(C(=O)NC(C)(C)C)c1ccc(Cl)cc1 (stereo not drawn),4.9,6.9,3.0,4.2,·,13.9
Cc1ccc(S(=O)(=O)c2c(COC(=O)c3ccccc3Cl)c(-c3ccccc3)nn2C)cc1,-9.2,4.9,-6.2,42.0*,0.3,4.4
CCc1ccc(NC(=O)c2cc(C)on2)cc1,20.5,-7.7,16.0,11.2,-0.4,58.2*
CC(=O)c1ccc(-n2c(CCC(=O)O)ccc2-c2ccc(Br)cc2)cc1,-4.2,-2.6,-0.1,21.1,·,10.5
CCOC(=O)c1c(S(=O)(=O)NCC(=O)Nc2ccccc2OC)c(C)n(C)c1C,1.2,3.9,-7.4,16.9,·,16.3
Cc1ccc(NC(=O)C2CCCN(c3ncccn3)C2)cc1F (stereo not drawn),22.8,-7.7,-3.1,25.7,0.1,59.7*
O=C1N/C(=C\c2ccsc2)C(=O)N1Cc1ccc(F)cc1,-2.7,-2.1,-1.4,16.4,-0.4,-2.3
O=C(c1cccc([N+](=O)[O-])c1)N1CCc2ccccc21,-68.1*,2.3,-2.6,16.9,·,-73.2
CC(=O)c1ccccc1OCCOc1ccccc1C(C)=O,-2.8,-11.9,-1.6,6.8,·,0.7

# Source: PubChem BioAssay
